Laboratory results as given in PubChem BioAssay (NCI).
Compounds without any hit were thinned out: in the full panel of roughly 83,000, 20% have a hit.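 Activity criterion: percent growth below 10, measured after cells in 96-well plates were exposed to a single compound concentration for 48 hours.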 Calls of active or inactive are those of the source.

What follows are compounds tested on MDA-MB-468 breast (assay: NCI-60 one-dose screen, 48 h (100 = growth as untreated, 0 = no growth, -100 = all killed)). Conditions: 10 µM unless noted.

SMILES | growth
CCCCCCCCc1cc[n+](CC(=O)c2ccc(Br)cc2)cc1 | -87% (active)
O=C(CSc1nc2ccccc2c(=O)n1-c1ccccc1)Nc1ccc(-c2nc3ccc([N+](=O)[O-])cc3[nH]2)cc1 | 81.5% (inactive)
CN1CCN(Cc2ccc(NC(=O)c3cncc(C#Cc4cnc5ccc(Cl)nn45)c3)cc2C(F)(F)F)CC1 | -20.1% (active)
Nc1nc2ncc(CCNc3ccc(C(=O)NC(CCC(=O)O)C(=O)O)cc3)nc2c(=O)[nH]1 (centres undefined) | 96.7% (inactive)
COc1ccc2nc3ccccc3c(NCCNCC(C)O)c2c1 (centres undefined) | -24.6% (active)
COC(=O)c1cccc(NC2=C(Cl)C(=O)C(C)=C(C)C2=O)c1 | -62% (active)
CN(C)c1nc(N)nc(Cn2c(-c3nonc3N)nc3ccccc32)n1 | 23.2% (inactive)
Cc1cc(Cl)cc(Cc2cc(Cl)cc(C)c2O)c1O | 50.2% (inactive)
CCCSC1=NC2C(N(CC)C(=O)N2CC)N1/N=C/C=C/c1ccccc1[N+](=O)[O-] (centres undefined) | 29.9% (inactive)
Oc1ccc(Nc2nccc(-c3ccc4ccccc4c3)n2)cc1 | 20.7% (inactive)
COc1ccc(C(=O)NC(=O)Nc2ccc3c(c2)NC(=O)/C3=C\c2[nH]c(C)c(CCC(=O)O)c2C)c(F)c1 | 59.7% (inactive)
COc1cccc(/C=N/NC(=S)NC2CC3CCC2C3)c1O (centres undefined) | 68.2% (inactive)
O=C(Nc1cccc(-n2cc(-c3ccncc3)c(-c3ccc(O)c(Cl)c3)n2)c1)c1cc(C(F)(F)F)cc(C(F)(F)F)c1 | 61.6% (inactive)
O=C1C[C@H](Sc2nc(-c3ccc(F)cc3)cc(C(F)(F)F)n2)[C@H]2CO[C@@H]1O2 | 71.4% (inactive)
